ATXN2 expr inh – inhibitors of ATXN2 expression | AID 1745845 | HEK-293 ATXN2-luciferase reporter, luminescence, 24 h | 360,000 tested, 0.72% active | Potency, µM (series often up to 57 µM), for inactives: top-dose activity change, negative = inhibition, most hits filed as inhibitors; note: % is set by controls: 0 for no effect and ±100 for the full control effect; nearly all actives have a fitted effect of over 55% in size
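qHTS (up to 57 uM final) was run with 24 h compound exposure of reporter cells at 37 °C. Each well was multiplexed: SteadyGlo luminescence measured ATXN2-luciferase expression after a fluorogenic Gly-Phe-AFC viability readout (25 uM final).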
ATXN viability – cell viability loss in ATXN counter-screen; Potency, µM (doses to about 56.7 µM), hits mostly cytotoxic; 400,000 tested, 0.49% active; S2 cells (HEK-293 line with an ATXN2-luciferase reporter) viability, CellTiter-Fluor protease fluorescence, 24 h; note: nearly all actives have a fitted effect of over 40% in size
DT40 TDP1 CPT – DT40-hTDP1 cell growth loss with CPT; 420,000 tested, 12% active; chicken DT40 Tdp1-/-;hTDP1 cells + 20 nM CPT, ATP luminescence, 48 h; Potency, µM (top dose mostly 46.2 µM), inactives show at the top dose activity change, negative = growth inhibition, usual class: inhibitors; AID 686979; note: % is set by controls: 0 for no effect and ±100 for the full control effect; nearly all actives have a fitted effect of over 55% in size
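Chicken DT40 Tdp1-/- cells stably complemented with human TDP1 were seeded at 400 cells/well in medium containing 20 nM camptothecin, exposed to pin-transferred compounds, and grown at 37 °C for at least 48 hr. Viability was read as ATP luminescence.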
HepG2 tox-1 – counter-screen for TGF-b inhibitors: cytotoxicity in HepG2 cells; AID 588856; 410,000 tested, 0.76% active; HepG2 CAGA-GFP viability, ATP luminescence, 18 h; Potency, µM (doses to about 46.1 µM), without a hit: top-dose activity change, negative = cytotoxicity, actives largely listed as cytotoxic
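HepG2 CAGA-GFP cells (1000/well, DMEM with 1% FBS) received compound, then TGF-beta at 500 pg/mL final, and were incubated 18 hours at 37 degrees C. Viability was read by CellTiter-Glo luminescence. Media-only wells were set as complete cell-killing and DMSO as no toxicity.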
DT40 TDP1 no CPT – qHTS for Inhibitors of human tyrosyl-DNA phosphodiesterase 1 (TDP1): qHTS in cells in absence of CPT; DT40 Tdp1-/- hTDP1 cells, no CPT, ATP luminescence, 48 h; Potency, µM (highest dose often 46.2 µM), inactives show top-dose activity change, negative = growth inhibition, most hits filed as inhibitors; 420,000 tested, 15% active; AID 686978, 2013; note: % is set by controls: 0 for no effect and ±100 for the full control effect; nearly all actives have a fitted effect of over 55% in size
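Growth kinetics read by CellTiter-Glo luminescence after ≥48 hr at 37 °C. Cells: DT40 Tdp1-/- stably carrying human TDP1, 400 per well, compound exposure in the absence of CPT (DMSO vehicle).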
TGFb inhibitor – blocks TGF-b signaling | HepG2 CAGA-GFP TGF-b/SMAD3 reporter, GFP fluorescence, 18 h; TGF-beta stimulated, 500 pg/mL final | Potency, µM (doses to about 46.1 µM), for the others: top-dose activity, negative = inhibition, actives largely listed as inhibitors | 410,000 tested, 1.2% active | AID 588855; note: % is set by controls: 0 for no effect and ±100 for the full control effect; nearly all actives have a fitted effect of over 65% in size
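TGF-beta reporter screen: HEPG2 CAGA-GFP, 1% FBS, 500 pg/mL TGF-beta final, 18 h; per-cell GFP summed per well; curves fitted and categorized by class.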
TGFb CAGA inh – confirmation of TGF-b signaling inhibitors in HepG2 reporter cells | shares compounds with TGFb inhibitor | HepG2 CAGA-GFP TGF-b reporter, GFP fluorescence, 18 h; cells stimulated with TGF-beta, 500 pg/mL | Potency, µM (titrated, usually from 46.1 µM), without a hit: at the top dose activity, negative = inhibition, most hits filed as inhibitors | 1,600 tested, 63% active; note: % is set by controls: 0 for no effect and ±100 for the full control effect; nearly all actives have a fitted effect of over 65% in size
HepG2 tox-2 – counter-screen for TGF-b inhibitors: cytotoxicity in HepG2 cells; 1,600 tested, 27% active; shares compounds with TGFb inhibitor; Potency, µM (highest dose often 46.1 µM), for the others: at the highest dose activity, negative = cytotoxicity, actives largely listed as inhibitors; HepG2 CAGA-GFP viability, ATP luminescence, 18 h; cells stimulated with TGF-beta, 500 pg/mL; AID 720535; note: % is set by controls: 0 for no effect and ±100 for the full control effect; nearly all actives have a fitted effect of over 70% in size
CCL64 TGFb inh – blocks TGF-b signaling in CCL64 reporter cells. shares compounds with TGFb inhibitor. CCL64 CAGA-GFP reporter, TGF-b stimulated, GFP fluorescence, 18 h. Potency, µM (top dose mostly 46.1 µM), for inactives: at the top dose activity, negative = inhibition, usual class: inhibitors. 1,600 tested, 41% active. AID 720536; note: nearly all actives have a fitted effect of over 65% in size
COP TGFb inh – validation of TGF-b inhibitors in HepG2 COP promoter reporter | shares compounds with TGFb inhibitor | Potency, µM (series often up to 46.1 µM), without a hit: at the highest dose activity, negative = inhibition, hits mostly inhibitors | 1,600 tested, 3% active | HepG2 COP-GFP TGF-b reporter, GFP fluorescence, 18 h; cells stimulated by added recombinant TGF-beta; note: nearly all actives have a fitted effect of over 70% in size
Numbers without * were called inactive; i = inactive; ? = inconclusive; · = no result shown; [ ] = remark or other dose. Most compounds without a hit are left out; they make up all but 17% or so of the library. Calls come from the whole dose curve; as a rule, active = well fitted curve in the direction sought with a large enough effect; inconclusive = small, poorly fitted or top-dose-only effect, or another doubt; inactive = no such curve, though single readings can be large; an effect the other way counts as inactive or inconclusive. Potency is the fitted concentration of half-maximal effect.

SMILES	ATXN2 expr inh	ATXN viability	DT40 TDP1 CPT	HepG2 tox-1	DT40 TDP1 no CPT	TGFb inhibitor	TGFb CAGA inh	HepG2 tox-2	CCL64 TGFb inh	COP TGFb inh
CC(C)C(=O)n1nc(-c2cccnc2)nc1NCc1cccs1	-2.0%	i	-6.3%	27.2%	-9.9%	-16.2%	·	·	·	·
CCc1nc(N)nc(N)c1-c1ccc(N(C)Cc2ccccc2)c([N+](=O)[O-])c1	18.9µM*	?	4.61µM*	-37.7%	0.651µM*	0.708µM*	?	0.291µM*	29.1µM*	82.3%
CCCSc1nsc(NC(=O)Nc2ccc(F)cc2F)n1	·	·	5.17µM*	-82.9%	4.11µM*	8.91µM*	6.51µM*	5.8µM*	7.31µM*	81.9%
O=C(CCn1c(=O)c2cccn2c2cccnc21)N1CCN(c2ccccc2)CC1	·	·	?	-19.2%	?	-8.3%	·	·	·	·
CCc1nn(CC(=O)NCCN(CC)CC)c(=O)c2cc3occc3n12	-2.6%	i	?	-8.8%	-37.1%	-11.5%	·	·	·	·
CCc1cccc(NC(=O)NC(=O)Cn2nnc(C(=O)OC)c2C(=O)OC)c1	-3.4%	i	-8.5%	1.1%	-18.4%	11.1%	·	·	·	·
COc1ccccc1-c1cc(C(F)(F)F)nc(S(=O)(=O)CCCC(=O)N2CCCCC2C)n1 (centres undefined)	?	·	4.11µM*	-101.4%	4.11µM*	10µM*	9.2µM*	18.4µM*	4.61µM*	?
COc1ccc(-n2c(=O)c3sc4ccccc4c3n(Cc3ccccc3C)c2=O)cc1OC	1.1%	?	-29.9%	-3.8%	-3.3%	-18.3%	·	·	·	·
CNc1cncc(-c2ccc(CN3CCOCC3)cc2)n1	21.0%	i	?	0.7%	?	28.1%	·	·	·	·
COc1ccc(C2CC(c3ccccc3OC(C)=O)=NN2C(=O)/C=C/c2ccccc2)cc1OC (centres undefined)	-7.0%	i	?	-21.5%	?	10µM*	18.4µM*	-24.9%	?	2.3%
Cc1ccccc1NC(=O)COC(=O)c1cccc(S(=O)(=O)N2CCCCC2)c1	-2.9%	i	-1.2%	-17.3%	4.4%	-7.3%	·	·	·	·
CN(C)c1cccc(/C=C(\C#N)c2ccccc2)c1	·	i	2.91µM*	-29.7%	2.31µM*	12.6µM*	?	-25.0%	?	-6.2%
CCc1cc2c(cc1N1CCC(N3CCOCC3)CC1)C(C)(C)c1[nH]c3cc(C#N)ccc3c1C2=O	-24.8%	·	·	·	·	·	·	·	·	·
COc1ccc(C(CNC(=O)c2oc3ccc(OC)cc3c2C)N2CCCC2)cc1 (centres undefined)	-23.5%	i	23.1µM*	-29.1%	16.4µM*	?	?	?	-8.4%	45.1%
O=C(COc1ccc(-c2nnc(N3CCCCC3)c3ccccc23)cc1)N1CCCCC1	-26.3%	i	?	-31.5%	16.4µM*	17.8µM*	23.1µM*	-20.3%	-34.9%	1.8%
COc1ccccc1OCCCSc1nc(-c2ccc(C(C)(C)C)cc2)nc2cc(=O)[nH]n12	-37.3%	?	-100.5%	-114.1%	?	?	·	·	·	·
CSc1cccc(NC(=O)CCCOc2ccc(Cl)cc2C)c1	5.5%	i	18.4µM*	-19.4%	?	12.6µM*	20.6µM*	-21.2%	15.9%	-15.8%
O=C(c1ccccc1NS(=O)(=O)c1ccc(Br)s1)N1CCCC1	3.4%	i	-8.6%	-20.5%	-1.1%	-25.6%	·	·	·	·
COc1cc(NC(=O)c2cc3ccccc3cc2O)c(OC)cc1Cl	·	i	14.6µM*	-57.7%	10.3µM*	4.47µM*	7.31µM*	6.51µM*	5.8µM*	33.1%
COc1ccc(/C(C)=N/Nc2nc3ccccc3nc2C)cc1	-21.1%	i	?	-40.7%	23.1µM*	7.94µM*	?	-1.4%	-13.5%	12.5%
CCN(C[C@H]1N[C@@](Cc2ccccc2)(C(=O)OC)[C@H]2C(=O)N(Cc3ccccc3)C(=O)[C@@H]12)C(=O)Nc1ccc(C)cc1	-8.8%	?	?	-13.4%	16.4µM*	?	14.6µM*	-13.8%	?	13.4%
CCCCCCCCCCCCCCCC(=O)OC(C)C	12.8%	i	-0.9%	·	-2.8%	·	·	·	·	·
CC1(C(=O)NS(=O)(=O)c2ccc(Br)cc2)CCN1C(=O)Cc1ccsc1 (centres undefined)	5.3%	i	-9.1%	0.8%	-0.5%	17.7%	·	·	·	·
COc1ccc([C@H]2CC(=O)C=C(/C=C/c3ccccc3)C2)cc1OC	?	?	18.4µM*	-6.3%	?	12.6µM*	?	-19.3%	?	14.2%
